Measured values reported in PubChem BioAssay AID2360 (The Scripps Research Institute Molecular Screening Center, 2010).
Screen size: about 1,900 compounds; about 85 (4%) were called active.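 The calls were made as follows: active = mean PP5 inhibition over triplicate wells above about 9.5% taken from the earlier PP1 screen (limit read from the data); inactive = the rest.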 This excerpt belongs to a sample that is enriched for actives.

These compounds were tested against Serine/threonine-protein phosphatase 5 (Homo sapiens) (UniProt P53041) (assay: human PP5 catalytic subunit inhibitors – biochemical, fluorescence, triplicate, counter-screen for PP1 inhibitor project, confirmation (AID 2360)). Conditions: purified PP5c, OMFP fluorescence; at 6.7 µM; hits give high values.
Sequence of Serine/threonine-protein phosphatase 5 (Homo sapiens) (P53041 whole entry, looked up): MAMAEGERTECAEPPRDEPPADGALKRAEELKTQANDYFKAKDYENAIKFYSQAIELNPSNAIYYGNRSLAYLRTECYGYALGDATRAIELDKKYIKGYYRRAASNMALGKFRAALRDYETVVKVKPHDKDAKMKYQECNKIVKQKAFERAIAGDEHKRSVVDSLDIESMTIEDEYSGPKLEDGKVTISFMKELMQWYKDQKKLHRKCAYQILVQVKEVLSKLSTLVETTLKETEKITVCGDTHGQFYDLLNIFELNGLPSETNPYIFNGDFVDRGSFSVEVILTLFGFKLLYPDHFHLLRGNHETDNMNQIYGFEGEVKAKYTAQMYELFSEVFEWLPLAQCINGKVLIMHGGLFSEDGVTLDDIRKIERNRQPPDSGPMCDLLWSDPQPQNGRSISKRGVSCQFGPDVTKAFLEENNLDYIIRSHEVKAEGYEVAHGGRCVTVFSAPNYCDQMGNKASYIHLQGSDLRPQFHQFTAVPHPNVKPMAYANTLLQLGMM

Row | Structure (SMILES) | inhibition
1 | O=C(O)c1ccccc1NC(=O)C1C2CCC(O2)C1C(=O)O (stereo not drawn) | 17.6% (active)
2 | CCOP(=O)(OCC)C(O)c1ccc(OC)cc1OC (stereo not drawn) | -3.76% (inactive)
3 | O=c1[nH]c(CN2CC=C(c3ccccc3)CC2)nc2scc(-c3cccs3)c12 | -3.01% (inactive)
